Measurements published in PubChem BioAssay (NCATS).
Results filed as inconclusive are left out. Active and inactive are the calls of the source. Calls follow the shape of the dose curve; as a rule, active = well fitted curve in the direction sought with a large enough effect; inconclusive = small, poorly fitted or top-dose-only effect, or another doubt; inactive = no such curve, though single readings can be large; an effect the other way counts as inactive or inconclusive.

Legend:
[1] = target: Nuclear receptor subfamily 1 group I member 3 (Homo sapiens) (UniProt Q14994); experiment: qHTS for Constitutive Androstane Receptor (CAR) Antagonist screened against the NCATS CANVASS Library (AID 1347372); conditions: HepG2-hCAR-CYP2B6 luciferase, CITCO-stimulated antagonist mode; series mostly up to 46.1 µM;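 also: cells stimulated with 50 nM CITCO agonist so inhibition reflects antagonism; luciferase from CYP2B6 promoter reporter driven by hCAR in HepG2 cells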
Nuclear receptor subfamily 1 group I member 3 (Homo sapiens), sequence (Q14994 whole entry, looked up): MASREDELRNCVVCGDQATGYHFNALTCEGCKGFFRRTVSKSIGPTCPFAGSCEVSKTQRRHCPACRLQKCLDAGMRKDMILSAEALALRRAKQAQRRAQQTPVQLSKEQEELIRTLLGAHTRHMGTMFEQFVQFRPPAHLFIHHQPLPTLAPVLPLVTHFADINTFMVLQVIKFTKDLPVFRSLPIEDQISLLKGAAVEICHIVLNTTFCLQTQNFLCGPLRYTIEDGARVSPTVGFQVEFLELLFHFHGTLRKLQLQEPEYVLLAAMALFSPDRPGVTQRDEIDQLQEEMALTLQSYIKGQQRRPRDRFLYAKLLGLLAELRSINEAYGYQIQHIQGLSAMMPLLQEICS
Procedure, shortened: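 Luminescence readout (ONE-Glo, 30 min RT) of CYP2B6-2.2kb reporter in HepG2-hCAR cells after 24hr, 37C treatment with compound against 50 nM CITCO; CellTiter-Fluor viability read beforehand.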

[2] = target: Nuclear receptor subfamily 1 group I member 3 (Homo sapiens) (UniProt Q14994); experiment: qHTS for Constitutive Androstane Receptor (CAR) Agonist screened against the NCATS CANVASS Library (AID 1347373); conditions: HepG2-hCAR-CYP2B6 luciferase reporter, ONE-Glo luminescence; series mostly up to 46.1 µM;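 also: every well also contained 1.5 µM PK11195 alongside the test compound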; also: potency is read from the fitted curve at half-maximal effect
Procedure, shortened: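 Cells were plated and allowed to attach for 4hr, then dosed with compound in an 11-point series alongside 1.5uM PK11195. After 24hr at 37C, viability was measured fluorometrically and CAR-driven CYP2B6 reporter luminescence was recorded.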

[3] = qHTS for Hypoxia signaling pathway (HIF-1) antagonists against the NCATS CANVASS Library (AID 1347374); conditions: HRE-bla ME-180 cells, HIF-1 beta-lactamase reporter, CoCl2; series mostly up to 38.3 µM;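 also: HRE-bla ME-180 cells stimulated with cobalt chloride to stabilize HIF-1alpha; nearly all actives have a fitted effect of over 60% in size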
Procedure, shortened: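 Antagonism scored as loss of CoCl2-driven (60 uM stock added) HRE beta-lactamase signal, read by CCF4 FRET at 460/530 nm. Compounds were tested in an 11-point series on ME-180 reporter cells for 17 hrs at 37C, with parallel CellTiter-Glo cytotoxicity.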

[4] = qHTS for Hypoxia signaling pathway (HIF-1) agonists against the NCATS CANVASS Library (AID 1347375); conditions: HRE-bla ME-180 cells, HIF-1 beta-lactamase reporter, 17 h; series mostly up to 38.3 µM
Procedure, shortened: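 Cells plated and rested 5 h, compounds pinned in DMSO across 11 concentrations, incubated 17 h at 37C, loaded with CCF4-AM for 2 h, fluorescence read at 460 and 530 nm, then CellTiter-Glo luminescence measured for viability and normalization.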

[5] = 10-beta competent E. coli microbial cell viability qHTS against the NCATS CANVASS Library (AID 1347376); conditions: E. coli 10-beta viability, BacTiter-Glo ATP luminescence, overnight; series mostly up to 46.1 µM
Procedure, shortened: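 Bacterial suspension diluted to 0.2 OD was dosed with compounds, 11-point series, then held overnight at 37C. BacTiter-Glo reagent was added, and after 20 min at room temperature ATP-dependent luminescence was measured.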

[6] = DH5-alpha competent E. coli microbial cell viability qHTS against the NCATS CANVASS Library (AID 1347377); conditions: BacTiter-Glo ATP luminescence, overnight; series mostly up to 46.1 µM
Procedure, shortened: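 Bacteria were dispensed at 0.2 OD, then compounds were pin-transferred. Plates were incubated overnight at 37C, after which BacTiter-Glo was added and luminescence measured 20 min later.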

[7] = qHTS for H2AX Agonists against the NCATS CANVASS Library (AID 1347378); conditions: CHO-K1 H2AX phosphorylation, HTRF TR-FRET, 3 h; series mostly up to 76.9 µM
Procedure, shortened: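 TR-FRET readout (ex 320 nm, em 665/620 nm ratio) of phospho-H2AX (S139) in CHO-K1 lysates. Cells treated 3 hr at 37C with compound titration, 0.76% DMSO; lysis 30 min, antibody detection 24 hr at RT.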

[8] = qHTS for Antimalaria activity screened against the NCATS CANVASS Library (AID 1347380); also: nearly all actives have a fitted effect of over 40% in size; also: potency is read from the fitted curve at half-maximal effect; conditions: P. falciparum Dd2 growth, SYBR Green fluorescence, 72 h; series mostly up to 57 µM
Procedure, shortened: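 Compounds are titrated over 11 concentrations onto Dd2 parasite cultures (0.3% parasitemia, 2.5% hematocrit). Growth over 72 h at 37C in low oxygen is measured as SYBR Green DNA fluorescence after lysis.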

[9] = Inflammasome Signaling qHTS Counterscreen: IL-1-beta AlphaLISA counterscreen against the NCATS CANVASS Library (AID 1347381); conditions: Purified IL-1beta AlphaLISA signal interference counterscreen; series mostly up to 57.5 µM;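 also: cell-free check with purified IL-1β in medium and no THP-1 cells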
Procedure, shortened: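 Purified IL-1-beta (4 pg/well) + compound, 11-pt conc. series; acceptor beads 6 ug/mL + biotin-Ab 0.6 nM final, 1 h RT; SA-donor 24 ug/ml final, 30 min dark RT; read ex 680/em 615.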

[10] = Cytotoxicity qHTS for assessment of Hepg2 cells membrane integrity screened against the NCATS CANVASS Library (AID 1347387); conditions: HepG2 LDH release (CytoTox-ONE) fluorescence, 5 h; series mostly up to 46.1 µM
Procedure, shortened: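 Cells were seeded at 2000 per well and left overnight to attach. Compounds were pin-transferred to give 0.59 nM - 46 uM in an 11-point series and incubated 5 hr at 37C. CytoTox-ONE reagent was added and, after 10 min at room temperature, fluorescence (ex 560, em 590 nm) was read.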

[11] = qHTS for Activators of p53 Stress Response Pathway screened against the NCATS CANVASS Library (AID 1347388); conditions: p53RE-bla HCT-116, beta-lactamase reporter, 16 h; series mostly up to 46.1 µM
Procedure, shortened: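 p53RE-bla HCT-116 cells (4000/well) were pre-incubated for 5 h, then treated with compound (11 points) for 16 h at 37C. After 2 h with CCF4, the 460/530 nm ratio gave reporter activation; CellTiter-Glo measured viability.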

[12] = qHTS assay for small molecule disruptors of mitochondrial membrane potential screened against the NCATS CANVASS Library (AID 1347389); conditions: HepG2 mitochondrial membrane potential, m-MPI red/green ratio, 1.5 h; series mostly up to 46.1 µM; also: nearly all actives have a fitted effect of over 60% in size
Procedure, shortened: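 Mitochondrial depolarization in HepG2 cells is scored as a falling aggregate-to-monomer fluorescence ratio after 1 hr compound exposure and 30 min staining with Mito-MPS dye at 37C, each compound tested as an 11-point titration.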

[13] = Secretion counterscreen for inhibitors of the SERCaMP assay screened against the NCATS CANVASS Library (AID 1347390); conditions: SH-SY5Y constitutive GLuc secretion, luminescence, 20 h; series mostly up to 76.6 µM;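 also: light from luciferase secreted into medium read as a measure of general secretion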
Procedure, shortened: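 Luminescence from constitutively secreted GLuc in SH-SY5Y-GLuc STOP cells, read after coelenterazine addition, served as read-out. Compounds tested 0.001 - 77 uM for 20 h at 37C; Brefeldin A as positive control.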

[14] = qHTS for activators of Nrf2/ARE signaling pathway screened against the NCATS CANVASS Library (AID 1347391); conditions: ARE-bla HepG2, beta-lactamase reporter, 16 h; series mostly up to 91.4 µM; also: nearly all actives have a fitted effect of over 60% in size; also: potency is read from the fitted curve at half-maximal effect
Procedure, shortened: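 Beta-lactamase reporter signal, read as 460 and 530 nm emission under 405 nm excitation after 2 h CCF4 loading, reflected ARE activation in HepG2 cells treated 16 h with an 11-point series.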

[15] = qHTS for activators of dead-cell proteases activity screened against the NCATS CANVASS Library (AID 1347392); conditions: HepG2 cytotoxicity, dead-cell protease luminescence, 5 h; series mostly up to 46.1 µM;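 also: luminescence from protease leaking out of membrane-damaged cells cleaving impermeant substrate; rising signal means more cytotoxicity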
Procedure, shortened: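 HepG2, 2000 cells/well, 18 h attach; cpd 11-pt, 5 h 37C 5% CO2; CytoTox-Glo (AAF-aminoluciferin) 15 min RT; luminescence read.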

[16] = qHTS for inhibitors of ER calcium dysfunction: SERCaMP assay screened against the NCATS CANVASS Library (AID 1347393); conditions: SH-SY5Y GLuc-SERCaMP secretion, thapsigargin, luminescence; series mostly up to 76.6 µM; also: nearly all actives have a fitted effect of over 40% in size; also: potency is read from the fitted curve at half-maximal effect
Procedure, shortened: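 SH-SY5Y GLuc-SERCaMP, 1000 cells/well, 4 h attach; cpd 16 h, 37C/5% CO2; thapsigargin (added as 6x 600 nM) 4 h; coelenterazine; luminescence. Reduced reporter release = ER Ca stabilization.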

[17] = Vero-766 cells viability qHTS against the NCATS CANVASS Library: Counterscreen for Zika virus inhibition assay (AID 1347394); conditions: Vero 766 viability, CellTiter-Glo luminescence, 72 h; series mostly up to 46.1 µM; also: nearly all actives have a fitted effect of over 60% in size
Procedure, shortened: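 CellTiter-Glo luminescence, lower signal indicating cytotoxicity. Vero 766 cells without Zika virus, 1000 cells/well, plated overnight, then treated 72 h at 37C across an 11-point series.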

[18] = Viability qHTS for inhibitors of the SERCaMP assay screened against the NCATS CANVASS Library (AID 1347400); conditions: SH-SY5Y SERCaMP cells viability, CellTiter-Glo, 48 h; series mostly up to 92.2 µM; also: nearly all actives have a fitted effect of over 70% in size
Procedure, shortened: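 Seed SH-SY5Y-GLuc SERCaMP MJH297 cells at 1000 per well, incubate 4 h, add compounds across an 11-point range, incubate 48 h at 37C, then add CellTiter-Glo and read luminescence.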

[19] = qHTS for Inflammasome Signaling Inhibitors: IL-1-beta AlphaLISA screen against the NCATS CANVASS Library (AID 1347379); conditions: THP-1 LPS/ATP, IL-1B AlphaLISA secretion, 16 h; series mostly up to 57.5 µM;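 also: human THP-1 cells primed with LPS then triggered with ATP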
Procedure, shortened: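 Secreted IL-1B from human THP-1 cells quantified by AlphaLISA 16 hr after compound addition (final up to 57.5 uM). A 1 hr compound pretreatment preceded inflammasome activation with 250 ng/mL LPS plus 1.25 mM ATP (final).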

[20] = qHTS for inhibitors of Wild type Zika virus screened against the NCATS CANVASS Library (AID 1347396); conditions: Vero cells, Zika virus CPE, CellTiter-Glo, 72 h; series mostly up to 91 µM;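 also: ATP luminescence of surviving cells so rescue from viral cell killing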
Procedure, shortened: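 Using ATP-based luminescence (CellTiter Glo), this screen scores rescue of Vero 766 cells from wild-type Zika killing at 72 h post-infection. Compounds are tested in a concentration series.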

Measured: Potency

CC(=O)O[C@H]1C[C@@]2(C)[C@@H](CC[C@H]3[C@@]4(C)C=CC(=O)[C@@H](C)[C@@H]4[C@H](OC(C)=O)C(=O)[C@@]32C)/C1=C(\CCC=C(C)C)C(=O)O
active: [8] 10.6 µM | [14] 20.9 µM | [16] 30.5 µM
inactive: [1] | [2] | [3] | [4] | [5] | [6] inactive [at 46.1 µM] | [7] | [9] | [10] | [11] | [12] | [13] | [15] | [17] | [18]

C/C(=C\CC/C(C)=C/CC[C@]1(C)CCc2cc(O)cc(C)c2O1)CC/C=C(\C)C(=O)O
not listed: [3] | [6] | [8] | [11] | [17] | [20]
inactive: all other assays above

O=C(/C=C/C=C/c1ccc2c(c1)OCO2)N1CCCCC1
active: [2] 4.14 µM | [16] 60.5 µM
not listed: [3] | [4] | [13]
inactive: all other assays above

CC(C)c1ccc2c(c1)CCC1[C@](C)(C(=O)O)CCC[C@]21C (some centres not stated)
not listed: [2] | [14]
inactive: all other assays above
